Most compounds without a hit are left out; they make up all but 5.4% or so of the library.
PHOSPHO1 block: PubChem AID 1565; Phosphoethanolamine/phosphocholine phosphatase (Homo sapiens), Q8TCT1; recombinant PHOSPHO1, absorbance phosphatase assay; inhibition, % at 13.3 µM; hit rate 1.1% among 290,000; in the data active = inhibition above about 60%
APOBEC3G inh: APOBEC3G DNA deaminase inhibitors, primary screen, biochemical, fluorescence, single-stranded DNA substrate, uHTS; inhibition, % at 20 µM; hit rate 0.28% among 330,000; DNA dC->dU-editing enzyme APOBEC-3G (Homo sapiens), Q9HC16; recombinant A3G, ssDNA deamination FAM/TAMRA fluorescence;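 active = inhibition of at least 40% at 20 µM, with no more than 30% in the related APOBEC3A deaminase screen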;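 note: plate controls were DMSO wells with A3G for no effect and wells lacking A3G enzyme for full effect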
rCAG binder: binders of r(CAG) RNA repeats, primary screen, biochemical, fluorescence. r(CAG) RNA repeat, TO-PRO-1 dye displacement fluorescence. inhibition, % at 3 µM. AID 651821, 2012. hit rate 1.3% among 370,000;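 active = inhibition above the plate cutoff, the mean of all test compounds on that plate plus 3 SD, cut at about 35% in these data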;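 note: 0% = DMSO alone and 100% = 100 µM mitoxantrone as full dye displacement; higher means more dye released from RNA so lower well fluorescence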
ALR inh: inhibitors of human ALR sulfhydryl oxidase, primary screen, biochemical, H2O2 detection, HRP-luminol luminescence, single point; purified ALR, DTT oxidation; hit rate 3.8% among 290,000; inhibition, % (test concentration not listed);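 active = mean replicate inhibition above about 79%, with every replicate also reaching it, limit read from the data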
Target sequence (P55789 whole entry, looked up): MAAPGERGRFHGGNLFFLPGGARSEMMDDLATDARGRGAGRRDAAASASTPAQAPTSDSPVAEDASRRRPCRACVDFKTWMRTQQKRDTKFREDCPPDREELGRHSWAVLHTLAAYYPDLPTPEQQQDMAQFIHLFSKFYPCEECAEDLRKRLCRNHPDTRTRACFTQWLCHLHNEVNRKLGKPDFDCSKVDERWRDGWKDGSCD
aDG glyco act: activators of alpha-DG glycosylation, primary screen, uHTS, Pro5-aDG cells, AlphaScreen. hit rate 0.22% among 360,000. AID 624168, 2012. activation, % at 10 µM. alpha-DG glycosylation AlphaScreen (IIH6); 0% Pro5, 100% B10-LARGE cell signal;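 active = activation of at least 8% versus controls, or a plate z-score of at least 8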;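 note: Pro5 are CHO cells carrying HIG-tagged alpha-DG that lacks glycosylation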
APOBEC3A inh: APOBEC3A ssDNA deaminase inhibitors, primary screen, selectivity assay for APOBEC3G inhibitor project, biochemical, FAM/TAMRA oligo cleavage fluorescence | recombinant A3A, FAM/TAMRA ssDNA deamination fluorescence | inhibition, % at 20 µM | hit rate 0.41% among 330,000 | DNA dC->dU-editing enzyme APOBEC-3A (Homo sapiens), P31941;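 active = at least 40% inhibition at 20 µM here, with at most 30% in a related deaminase screen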;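 note: plate controls were A3A with DMSO for no effect and wells lacking A3A enzyme for full effect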
Target sequence (P31941 whole entry, looked up): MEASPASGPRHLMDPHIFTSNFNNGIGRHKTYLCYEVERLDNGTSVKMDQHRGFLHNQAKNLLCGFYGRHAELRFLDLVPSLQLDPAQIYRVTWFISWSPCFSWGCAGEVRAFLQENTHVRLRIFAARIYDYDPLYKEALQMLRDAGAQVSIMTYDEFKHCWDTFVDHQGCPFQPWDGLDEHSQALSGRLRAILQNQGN
Numbers without * were called inactive; ? = inconclusive; · = no result given.

SMILES	PHOSPHO1 block	APOBEC3G inh	rCAG binder	ALR inh	aDG glyco act	APOBEC3A inh
CCOC(=O)C1CCCN(C(=O)c2ccc3ncsc3c2)C1 (configuration not stated)	·	-3	0	96*	3	-1
CN(C)c1ccc(Nc2nc(N)c3ccccc3n2)cc1	15	5	5	99*	0	0
Cc1ccc(-n2c(C)cc(/C=N/Nc3ccc([N+](=O)[O-])cn3)c2C)cc1	101*	7	6	-1	0	23
O=C(CSc1nccc(=O)[nH]1)Nc1ccc2c(c1)OCCO2	-16	-11	0	98*	0	-3
CCC[C@@H](/C=C/C(=O)OC(C)(C)C)Sc1ccccc1OC	·	·	2	·	·	·
O=C(CSC1=NCCS1)Nc1ccc(S(=O)(=O)N2CCCCCC2)cc1	-3	-9	8	98*	0	0
CCC1CCCCN1S(=O)(=O)c1ccc(C(=O)Nc2nnc(C3=COCCO3)o2)cc1 (configuration not stated)	-16	-6	29	95*	0	-2
O=C(OCc1cn(Cc2cc(F)ccc2F)nn1)N1CCOCC1	·	·	4	·	·	·
CC[C@H](CCCc1ccc(OC)cc1)CCC(=O)N1CCOCC1	·	·	0	·	·	·
CN1CCN(C(=O)C2CCCN(S(=O)(=O)c3ccc(Cl)cc3)C2)CC1 (configuration not stated)	65*	-7	-7	3	0	-2
S=c1[nH]nc(CNc2ccc(Cl)cc2)n1Cc1ccccc1	-22	-10	8	99*	0	-6
COc1ccc(S(=O)(=O)Nc2nnc(Cc3ccc(OC)c(OC)c3)s2)cc1	17	-7	28	98*	0	1
O=C(NC(CC1=CCCCC1)c1ccccc1)C(F)(F)F (configuration not stated)	·	·	2	·	·	·
CNc1nnc(SCC(=O)c2cc(C)n(C3CC3)c2C)s1	·	2	5	92*	0	2
CSC(=O)CC(=O)NC(=O)c1ccccc1	45	-5	6	97*	0	-6
O=C(NNC(=S)NC(=O)c1ccc(Br)cc1)c1ccc([N+](=O)[O-])cc1	-34	-5	12	100*	0	-9
N#Cc1c(C(F)(F)F)cc(-c2ccccc2)[nH]c1=O	19	0	20	-1	0	3
CCCCOCCCNC(=O)C[C@H]1C[C@@]2(C(=O)OC)C(=C[C@H](C(C)(C)C)O[C@@H]2C)N(Cc2ccccc2)C1=O	·	·	0	·	·	·
CCCCN(C)CCCNC(=O)CS(=O)Cc1nc(-c2ccc(OC)c(OC)c2)oc1C (configuration not stated)	42	4	0	100*	0	2
CCOC(=O)CSc1nnc(SCCN2C(=O)c3ccccc3C2=O)s1	73*	-13	-1	5	0	-5
CC(C)(C)C(=O)OC12CCCN(C1)/C(=C/c1ccc(Cl)cc1)C2 (configuration not stated)	·	·	3	·	·	·
COc1cc(/C=C(\C#N)C(=O)N2CCCCC2)ccc1O	-21	-3	1	99*	0	-3
Cc1cccc(N2CCN(C(=O)C(C)C)CC2)c1C	6	-7	-4	2	0	-4
OCCNc1nc(-c2ccccc2)c2cc(Cl)ccc2n1	6	-6	-5	-26	0	0
N#C/C(=C\c1ccc(N2CCOCC2)o1)C(=O)NCC1CCCO1 (configuration not stated)	32	0	-41	86*	0	1
SMILES	PHOSPHO1 block	APOBEC3G inh	rCAG binder	ALR inh	aDG glyco act	APOBEC3A inh
COc1cc(/C=N/NC(=S)NCCN2CCOCC2)cc(OC)c1O	-20	-5	-1	99*	0	5
O=C(O)CN1C(=O)/C(=C/C=C/c2ccccc2)SC1=S	19	3	7	64	0	3
Cc1ccc(-n2c(CCC(=O)O)ccc2-c2cccs2)cc1C	24	4	19	·	0	-1
COc1ccc(C2=Nc3ccccc3NC(=O)C2N(Cc2ccccc2)C(=O)C2=NNC(=O)CC2)cc1 (configuration not stated)	·	·	11	·	0	·
COC(=O)c1cc(OC)nc(OC)c1	43	1	-2	·	0	-1
C=CCn1c(SCC(=O)N(C)c2c(N)n(Cc3ccccc3)c(=O)[nH]c2=O)nnc1-c1ccccc1OC	-5	-5	-6	-1	0	0
C=CCN1C(=O)[C@H](CC(=O)NCCCC)[C@@]2(C(=O)OCC)CCCC=C12	·	·	-1	·	·	·
COc1ccc(-n2c(SCC(=O)Nc3ccc(OCc4ccccc4)cc3)nnc2-c2ccc(C)cc2)cc1	·	·	9	·	·	·
CCOCC(=O)Nc1nc2ccc(C)cc2s1	4	-2	-2	97*	0	1
CCOC(=O)c1[nH]n(-c2ccc(Cl)cc2)c(=O)c1C	-13	-10	4	?	1	-6
Cc1ccccc1NC(=O)NCCCN1CCN(C2CCCCC2)CC1	-10	-4	-2	1	0	-3
O=C(NC(=S)NCc1nc2ccccc2[nH]1)c1ccc(F)cc1	32	-12	2	76*	0	-5
Clc1cccc(CNc2ccn3nc(-c4ccccc4Cl)cc3n2)c1	·	·	3	·	0	·
Cc1nn(CCc2n[nH]c(=S)n2C)c(C)c1Br	85*	18	-3	94*	0	-5
Cc1cc(C)n2nc(SCC(=O)c3cc(C)n(-c4cc(C)on4)c3C)nc2n1	102*	-6	6	8	6	-3
Cn1nc(C(C)(C)C)cc1C(=O)NCC1CCN(C(=O)C(=O)c2cc3ccccc3o2)CC1	·	·	2	·	·	·
CN(N=Cc1ccccc1)C(=S)Nc1ccccc1	·	·	2	·	0	·
COC[C@H]1CCCN1c1cccc2c1S(=O)(=O)N1CC[C@@H](C1)O2	·	·	5	·	·	·
N#CC1=C(SCC(=O)Nc2cccc3cccnc23)NC(=O)C(C#N)C12CCCCC2 (configuration not stated)	5	1	48*	0	3	6

Source: PubChem BioAssay (several laboratories)
